In all, about 39,000 compounds went through this assay and about 3,300 (8.5%) were called active. The sample holds actives, similar compounds and a random draw of the others, so the mix is not that of the screen.
Test system: HepG2
Assay: cytotoxicity call (relative viability < 0.9)
Settings: 10 µM

Q: Which cytotoxicity call does the source give for `COc1ncc(NC(=O)C2CC2)c(OC)n1` here?
A: inactive

Q: How did the cytotoxicity call turn out when `C[C@@H]1CCCCO[C@@H](CN(C)C(=O)Nc2ccccc2)[C@H](C)CN([C@@H](C)CO)C(=O)c2cc(NS(=O)(=O)c3ccccc3)ccc2O1` was run?
A: inactive

Q: How did the cytotoxicity call turn out when `COc1ccc(S(=O)(=O)Nc2ccc3c(c2)C(=O)N([C@H](C)CO)C[C@H](C)[C@@H](CN(C)Cc2ccc4c(c2)OCO4)OCCCC[C@@H](C)O3)cc1` was run?
A: inactive

Q: How did the cytotoxicity call turn out when `O=C(C[C@H]1C=C[C@H](NC(=O)Cc2ccccn2)[C@@H](CO)O1)NCCc1ccncc1` was run?
A: inactive

Q: Which cytotoxicity call does the source give for `C=CCC[C@@H](Cc1ccc(F)cc1)C(=O)OC[C@H](Cc1c[nH]c2ccccc12)NC(=O)[C@@H](CC=C)CC(=O)N[C@H](CO)Cc1ccccc1` here?
A: inactive

Q: For `Cc1noc(C)c1NC(=O)N(C)C[C@H]1Oc2c(NC(=O)Nc3cccc4ccccc34)cccc2C(=O)N([C@@H](C)CO)C[C@@H]1C`, which cytotoxicity call is on record?
A: inactive

Q: How did the cytotoxicity call turn out when `CN(C)C(=O)C[C@@H]1CC[C@H]2[C@H](COc3ccc(NS(=O)(=O)c4cccc(F)c4)cc3C(=O)N2C)O1` was run?
A: inactive

Q: `O=C(C[C@H]1C=C[C@@H](NS(=O)(=O)c2ccccc2F)[C@H](CO)O1)NCCCN1CCOCC1` was tested. Which cytotoxicity call did it give?
A: inactive

Q: With `COc1cccc(S(=O)(=O)Nc2ccc3c(c2)[C@@H]2C[C@@H](CC(=O)NCc4ccccc4F)O[C@H](CO)[C@@H]2O3)c1` as the molecule, how does the cytotoxicity call read?
A: inactive

Q: `C[C@@H]1CN([C@H](C)CO)C(=O)c2cc(NC(=O)Cn3cnnn3)ccc2O[C@@H]1CN(C)C(=O)Nc1ccc(F)cc1` was tested. Which cytotoxicity call did it give?
A: inactive

Q: How did the cytotoxicity call turn out when `C[C@H]1CN([C@@H](C)CO)C(=O)c2cc(NC(=O)Nc3ccc(C(F)(F)F)cc3)ccc2O[C@H]1CN(C)Cc1ccc(-c2ccccc2)cc1` was run?
A: active

Q: Which cytotoxicity call does the source give for `C[C@H]1CN([C@@H](C)CO)S(=O)(=O)c2ccc(C#Cc3cccnc3)cc2O[C@@H]1CN(C)C(=O)CN(C)C` here?
A: inactive

Q: For `C[C@@H]1CN([C@@H](C)CO)C(=O)Cc2cc(NC(=O)Nc3ccc(C(F)(F)F)cc3)ccc2O[C@H]1CN(C)S(=O)(=O)c1ccc(Cl)cc1`, which cytotoxicity call is on record?
A: inactive

Q: For `C[C@@H]1CN([C@@H](C)CO)C(=O)c2cc(NC(=O)C3CCCCC3)ccc2O[C@@H](C)CCCCO[C@@H]1CN(C)Cc1ccccc1`, which cytotoxicity call is on record?
A: inactive

Q: With `CC(C)CC#Cc1ccc2c(c1)O[C@H](CN(C)C(=O)C1CCOCC1)[C@H](C)CN([C@H](C)CO)S2(=O)=O` as the molecule, how does the cytotoxicity call read?
A: inactive

Q: For `Cc1ccc(S(=O)(=O)N(C)C[C@@H]2Oc3ccc(NC(=O)Nc4ccc(C(F)(F)F)cc4)cc3C(=O)N([C@H](C)CO)C[C@H]2C)cc1`, which cytotoxicity call is on record?
A: inactive

Q: For `CO[C@@H]1CN(C)C(=O)c2cc(NS(=O)(=O)CC(F)(F)F)ccc2OC[C@H](C)N(C(=O)c2ccc3c(c2)OCO3)C[C@@H]1C`, which cytotoxicity call is on record?
A: inactive

Q: For `CC(=O)N1CCO[C@H]2CCN(C(=O)c3ccn(C)n3)C[C@H]21`, which cytotoxicity call is on record?
A: inactive

Q: Which cytotoxicity call does the source give for `C=CCOC(=O)[C@@H]1[C@@H]2C=C[C@@]3(O2)[C@@H]1C(=O)N(CCCCCCO)[C@H]3C(=O)N(CC=C)Cc1ccccc1` here?
A: active

Q: For `C[C@@H]1CCCCO[C@@H](CN(C)C(=O)c2ccncc2)[C@@H](C)CN([C@@H](C)CO)C(=O)c2cc(NS(=O)(=O)c3cn(C)cn3)ccc2O1`, which cytotoxicity call is on record?
A: inactive

Q: Which cytotoxicity call does the source give for `C[C@@H]1CN([C@H](C)CO)C(=O)Cc2cc(NC(=O)Nc3ccccc3)ccc2O[C@@H]1CN(C)Cc1ccc(C(F)(F)F)cc1` here?
A: active

Q: Which cytotoxicity call does the source give for `COc1ccc2c3c(n(c2c1)C)[C@H](CO)N(C[C@]13CN(Cc2ccncc2)C1)C(=O)CN1CCOCC1` here?
A: inactive

Q: Which cytotoxicity call does the source give for `C[C@@H]1CN([C@@H](C)CO)C(=O)c2cc(NS(=O)(=O)c3cccs3)ccc2O[C@@H]1CN(C)S(=O)(=O)c1cn(C)cn1` here?
A: inactive

Q: How did the cytotoxicity call turn out when `C[C@@H]1CCCCO[C@@H](CN(C)CC2CCCCC2)[C@H](C)CN([C@H](C)CO)C(=O)c2cc(NS(=O)(=O)c3cccs3)ccc2O1` was run?
A: inactive

Q: With `C[C@@H]1CCCCO[C@@H](CN(C)S(=O)(=O)c2ccc(Cl)cc2)[C@H](C)CN([C@H](C)CO)C(=O)c2cc(NC(=O)c3ccccc3)ccc2O1` as the molecule, how does the cytotoxicity call read?
A: inactive

Q: With `COc1ccc(COCC23Oc4ccccc4[C@H]([C@H]2CO[Si](C)(C)C(C)(C)C)n2c(c4ccccc4c(-c4ccccc4)c2=O)N3C)cc1` as the molecule, how does the cytotoxicity call read?
A: active

Q: How did the cytotoxicity call turn out when `COC(=O)C1=C(C)NC(C)=C(C(=O)OC)C1` was run?
A: inactive

Q: `COc1ccc(S(=O)(=O)N(C)C[C@H]2Oc3ccc(NS(=O)(=O)c4ccccc4)cc3CC(=O)N([C@H](C)CO)C[C@H]2C)cc1` was tested. Which cytotoxicity call did it give?
A: inactive

Q: For `COc1ccc(S(=O)(=O)Nc2ccc3c(c2)C(=O)N([C@@H](C)CO)C[C@@H](C)[C@H](CN(C)Cc2ccc(C(F)(F)F)cc2)OCCCC[C@@H](C)O3)cc1`, which cytotoxicity call is on record?
A: active

Q: How did the cytotoxicity call turn out when `C[C@H]1[C@H]([Si](C)(C)F)[C@@H](CCO)O[C@]12C(=O)N(Cc1ccccc1)c1ccc(N3C(=O)c4ccccc4Oc4ccccc43)cc12` was run?
A: inactive

Q: `C[C@@H]1CN([C@H](C)CO)C(=O)c2cccc(NC(=O)Nc3ccc(F)cc3)c2O[C@@H]1CN(C)Cc1ccc(C(=O)Nc2ccccc2N)cc1` was tested. Which cytotoxicity call did it give?
A: inactive

Q: With `C[C@H]1CN([C@@H](C)CO)C(=O)c2ccccc2-c2ccccc2CO[C@@H]1CN(C)Cc1ccc(Cl)c(Cl)c1` as the molecule, how does the cytotoxicity call read?
A: inactive

Q: With `Cn1nnnc1-c1ccc(N)cc1` as the molecule, how does the cytotoxicity call read?
A: inactive

Q: `CS(=O)(=O)O.OC(CCN1CCCCC1)(c1ccccc1)c1ccccc1` was tested. Which cytotoxicity call did it give?
A: inactive

Q: `COc1cccc(C#Cc2ccc3c(c2)O[C@@H](CN(C)C(C)=O)[C@H](C)CN([C@H](C)CO)S3(=O)=O)c1` was tested. Which cytotoxicity call did it give?
A: inactive

Q: With `CCCC[C@@H](C#N)c1ccccn1` as the molecule, how does the cytotoxicity call read?
A: inactive

Q: How did the cytotoxicity call turn out when `Cc1noc(C)c1S(=O)(=O)N(C)C[C@@H]1OCCCC[C@@H](C)Oc2ccc(NC(=O)Nc3ccccc3)cc2C(=O)N([C@H](C)CO)C[C@@H]1C` was run?
A: inactive

Q: Which cytotoxicity call does the source give for `C[C@@H]1CN([C@@H](C)CO)C(=O)c2cc(NC(=O)Nc3ccc(C(F)(F)F)cc3)ccc2O[C@H]1CN(C)Cc1ccccc1` here?
A: inactive

Q: `O=C(C[C@H]1C[C@H]2c3cc(NC(=O)c4ccc5c(c4)OCO5)ccc3O[C@H]2[C@H](CO)O1)NCc1ccc(Oc2ccccc2)cc1` was tested. Which cytotoxicity call did it give?
A: active

Q: Which cytotoxicity call does the source give for `C=CCC[C@@H](Cc1ccc(F)cc1)C(=O)OC[C@@H]1CCCN1C(=O)[C@H](CC=C)CC(=O)N(CCO)Cc1ccccc1` here?
A: inactive

Q: Which cytotoxicity call does the source give for `COc1c(-c2coc3cc4c(cc3c2=O)CC(O)C(C)(C)O4)ccc2c1C=CC(C)(C)O2` (centres undefined) here?
A: active

Q: For `C[C@@H]1CN([C@@H](C)CO)C(=O)CCCn2nncc2CO[C@H]1CN(C)C(=O)Nc1ccccc1C(F)(F)F`, which cytotoxicity call is on record?
A: inactive

Q: Which cytotoxicity call does the source give for `C[C@@H]1CCCCO[C@H](CN(C)S(=O)(=O)c2ccc(F)cc2)[C@@H](C)CN([C@@H](C)CO)C(=O)c2cc(NC(=O)Cc3ccccc3)ccc2O1` here?
A: active

Q: Which cytotoxicity call does the source give for `CN(CC=Cc1ccccc1)Cc1cccc2ccccc12.Cl` here?
A: inactive

Q: How did the cytotoxicity call turn out when `C[C@H]1CCCCO[C@H](CN(C)C)[C@@H](C)CN([C@@H](C)CO)C(=O)c2cc(NC(=O)Nc3ccc(C(F)(F)F)cc3)ccc2O1` was run?
A: inactive

Q: Which cytotoxicity call does the source give for `COC1(NC(=O)CSCC#N)C(=O)N2C(C(=O)[O-])=C(CSc3nnnn3C)CSC21.[Na+]` (centres undefined) here?
A: inactive

Q: How did the cytotoxicity call turn out when `COc1ccc(NC(=O)N(C)C[C@H]2OCCCC[C@@H](C)Oc3ccc(NS(=O)(=O)c4cccs4)cc3C(=O)N([C@H](C)CO)C[C@@H]2C)cc1` was run?
A: inactive

Q: How did the cytotoxicity call turn out when `C[C@H](CO)N1C[C@H](C)[C@H](CN(C)S(=O)(=O)c2ccc(F)cc2)Oc2cc(C#Cc3ccc(F)cc3)ccc2S1(=O)=O` was run?
A: inactive

Q: How did the cytotoxicity call turn out when `COc1ccc(CN(C)C[C@@H]2Oc3c(NC(=O)CCCCCC(=O)Nc4ccccc4N)cccc3C(=O)N([C@H](C)CO)C[C@H]2C)cc1` was run?
A: inactive

— the antibiotic and cytotoxicity screens of Wong et al. (2023)
